Measured values from PubChem BioAssay AID686979 (National Center for Advancing Translational Sciences (NCATS), 2013).
In all, about 420,000 compounds went through this assay and about 50,000 (12%) were called active. About 26% were inconclusive and are not listed. Many of the other results were omitted from the sample, so actives are more common in it than they were. Unmarked numbers belong to inactive results. The call rests on the fitted dose curve; in most records, active means well fitted inhibition curve with a large enough effect; inconclusive means small, poorly fitted or top-dose-only effect; inactive means flat fitted curve, though single readings scatter.

Assay: qHTS for Inhibitors of human tyrosyl-DNA phosphodiesterase 1 (TDP1): qHTS in cells in presence of CPT; further: nearly all actives have a fitted effect of over 55% in size
Settings: chicken DT40 Tdp1-/-;hTDP1 cells + 20 nM CPT, ATP luminescence, 48 h; series mostly up to 46.2 µM; activity change, negative = growth inhibition: at the top concentration
Method in brief: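 Chicken DT40 Tdp1-/- cells stably complemented with human TDP1 were seeded at 400 cells/well in medium containing 20 nM camptothecin, exposed to pin-transferred compounds, and grown at 37 °C for at least 48 hr. Viability was read as ATP luminescence.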
On the % scale 0 is the no-effect control and ±100 the full control effect; potency means the concentration at half of the fitted maximal effect.

| Compound | activity change, negative = growth inhibition | Potency |
| --- | --- | --- |
| Cc1cccc(N(C(=O)Cn2nnc(-c3ccc(C)o3)n2)C(C(=O)NC2CCCC2)c2ccncc2)c1 (stereo not given) | -14.6% | – |
| C[N+]1(CC(O)COc2ccccc2)CCN(C(=O)c2ccc([N+](=O)[O-])cc2)CC1 (stereo not given) | 6.42% | – |
| COCCN(C(=O)C(C)N1C(=O)c2ccccc2C1=O)c1c(N)n(CC(C)C)c(=O)[nH]c1=O (stereo not given) | -29.5% | – |
| Cc1ccsc1C(=O)NNC(=O)COc1ccc(Br)cc1 | -25.4% | – |
| CCOc1cc(C)c(S(=O)(=O)NCc2ccccn2)cc1C | 12.8% | – |
| CCOc1ccccc1NC(=O)CCn1cnnn1 | -0.217% | – |
| COc1ccc2nc(Nc3nc(-c4ccncc4)cs3)sc2c1 | -20% | – |
| CCN(CC(=O)NC1CCS(=O)(=O)C1)c1nc(-c2cccnc2)nc2ccccc12 (stereo not given) | 4.18% | – |
| COc1ccccc1CNC(=O)C1CCN(S(=O)(=O)c2ccc3c(c2)OCCO3)CC1 | 0.517% | – |
| CN1CCN(C(=O)c2ccc(NC(=O)c3ccc(Br)o3)cc2)CC1 | 7.4% | – |
| CC(=O)NCCc1ccc(S(=O)(=O)Nc2ccc(C)c(S(=O)(=O)N3CCOCC3)c2)cc1 | -15.7% | – |
| Cc1nnnn1/C(=C\c1ccccc1)C(=O)OCC(=O)N1CC2(C)CC1CC(C)(C)C2 (stereo not given) | – | 13 µM (active) |
| COc1ccc(NC(=O)CSc2nnc(Cc3ccccc3)c(=O)n2N)cc1 | -9.25% | – |
| CCCCOc1ccc(C(=O)NO)cc1 | – | 10 µM (active) |
| CC1CC(NC(=S)N(C)C)CC(C)(C)C1 (stereo not given) | -16.6% | – |
| COC(=O)c1cccc(NC(=O)c2cccc(N3C(=O)CCC3=O)c2)c1 | -9.34% | – |
| COc1ccccc1C(=O)NC(CCSC)C(=O)NNC(=O)c1ccccc1C (stereo not given) | 7.15% | – |
| O=C(Cc1ccccc1)NNC1CC(=O)N(c2ccc(Br)cc2)C1=O (stereo not given) | 1.27% | – |
| CCCc1c(C)nc2scc(-c3ccc(Cl)cc3)n2c1=O | -12.2% | – |
| CCOc1ccc(-c2cc(C(=O)N/N=C/c3ccc(O)cc3)c3ccccc3n2)cc1 | – | 1.84 µM (active) |
| CCO[C@H]1OC(C(=O)NCc2ccccc2)=C[C@@H](c2coc3ccccc3c2=O)[C@@H]1CCCO | – | 23.1 µM (active) |
| Cc1ccc2nc(N3CCN(C(=O)c4ccco4)CC3)sc2c1 | 7.4% | – |

| Compound | activity change, negative = growth inhibition | Potency |
| --- | --- | --- |
| CCN(CC(=O)Nc1c(F)cccc1F)C(=O)c1cnc(C)cn1 | 1.54% | – |
| O=C(O)CCCC(=O)N1N=C(c2ccco2)CC1c1ccco1 (stereo not given) | 0.547% | – |
| CSc1ncnc2sc(C)c(C)c12 | -14.5% | – |
| COc1ccccc1C1CCN(c2ccc([N+](=O)[O-])cn2)CC1 | -0.392% | – |
| COCCNC(=O)c1ccccc1NS(=O)(=O)c1ccc(C)c([N+](=O)[O-])c1 | -3.71% | – |
| Cc1ccc2nc(-c3ccncc3)cc(C(=O)Nc3ccncc3)c2c1 | – | 13 µM (active) |
| Cc1ccc(-c2ccc(CN3C(C(C)C)C(=O)N(Cc4cn(CCC5OCCO5)nn4)CCS3(=O)=O)cc2)cc1 (stereo not given) | – | 16.4 µM (active) |
| Cc1ccc(OCCNC(=O)CNC(=O)c2ccc(C)c(C)c2)cc1 | 5.02% | – |
| Cn1cc(CCC(=O)NCc2ccc3c(c2)OCO3)c2ccccc21 | -17.6% | – |
| N#C/C(=C\c1ccc(O)c(O)c1)C(N)=O | -2.05% | – |
| Cc1ccc(C(=O)Nc2c(C#N)c(C)c(C)n2Cc2ccccc2)cc1 | – | 25.9 µM (active) |
| CCc1nc2ccc(C(=O)N3CCN(c4cccc(Cl)c4)CC3)cc2nc1CC | -30.4% | – |
| NC(=O)N/N=C\c1cccs1 | -2.34% | – |
| C[C@H]1CN([C@@H](C)CO)C(=O)c2cc(Br)cnc2O[C@H]1CN(C)S(=O)(=O)c1cccs1 | -17.2% | – |
| Cc1occc1-c1nnc(SCC(=O)NC2(C#N)CCCC2)n1C | -10.5% | – |
| O=C(Nc1ccncc1)c1cc(-c2ccccn2)nc2ccc(Br)cc12 | 17% | – |
| O=C(CCN1C(=O)c2ccccc2C1=O)Nc1cccc(F)c1 | -3.34% | – |
| CC(C)CC(=O)NC(=S)NCc1ccccc1 | -12.9% | – |
| COc1ccc(S(=O)(=O)N2CCCCCC2)cc1C(=O)N(C)Cc1cccc(OC)c1OC | -28.8% | – |
| COc1ccccc1NC(=O)C1=C(C)Nc2ncnn2C1c1sccc1C (stereo not given) | -19.7% | – |
| O=S(=O)(Nc1cccc(-n2cnnn2)c1)c1cnc(Cl)c(Cl)c1 | -19.4% | – |
| CCOC(=O)Nc1ccc(NC(=O)OCC)cc1 | -20.3% | – |

| Compound | activity change, negative = growth inhibition | Potency |
| --- | --- | --- |
| O=c1c(O)c(Br)ccc2c(Br)c(O)c(O)c(O)c12 | -8.83% [at 9.04 µM] | – |
| COc1ccccc1OCC(=O)Nc1nnc2n1CCS2 | -2.33% | – |
| CC(C)S(=O)(=O)c1oc(-c2ccc(F)cc2)nc1S(=O)(=O)c1ccc(F)cc1 | – | 0.291 µM (active) |
| COc1ccc(C(=O)CSc2c(C(C)C)cnc3c2c(=O)n(C)c(=O)n3C)cc1 | – | 16.4 µM (active) |
| CC1=C(C)CC2C(=O)N(c3cccc4ccccc34)C(=O)C2C1 (stereo not given) | – | 18.4 µM (active) |
| CC1CN(C(=S)Nc2ccc(S(N)(=O)=O)cc2)CC(C)O1 (stereo not given) | -15.7% | – |
| CCCCOC(=O)CSc1ncnc2sc3c(c12)CCC(C)C3 (stereo not given) | -16.3% | – |
| O=C(CNC(=O)c1ccccc1Br)NNC(=O)c1cccs1 | -1.12% | – |
| COCCN(C(=O)C(C)C)c1nnc(-c2ccc(C(C)(C)C)cc2)s1 | – | 20.6 µM (active) |
| CCOc1ccc(NC(=O)c2cc(S(=O)(=O)N3CCCC3)c[nH]2)cc1 | -13.5% | – |
| CC(C)n1cnc2c(Nc3cccc(Cl)c3)nc(N(CCO)CCCO)nc21 | – | 10.3 µM (active) |
| CC1(C(=O)Nc2ccc3c(c2)OCCO3)CSCC(=O)N1CCOc1ccccc1 (stereo not given) | -24.3% | – |
| Cc1ccc(C(=O)NNC(=O)C(C)Oc2ccc3ccccc3c2)o1 (stereo not given) | -9.14% | – |
| CN1CCN(c2ccc(CNS(=O)(=O)c3cccc(F)c3)cc2)CC1 | -2.6% | – |
| COc1ccc(C(=O)C2CCCN(C(=O)c3cnsn3)C2)c(C)c1 (stereo not given) | -24.1% | – |
| COCC1CCN(C(=O)C2CCC(=O)N(Cc3cccc(C(F)(F)F)c3)C2)CC1 (stereo not given) | -9.13% | – |
| CCOC(=O)N1CCN(C(=O)c2ccc(S(=O)(=O)Nc3cccc(C(F)(F)F)c3)cc2)CC1 | – | 16.4 µM (active) |
| C=CCC[C@H](Cc1ccc(F)cc1)C(=O)OC[C@@H](Cc1c[nH]c2ccccc12)NC(=O)[C@H](CC=C)CC(=O)N[C@H](CO)Cc1ccccc1 | – | 5.8 µM (active) |
| Cc1ccccc1CN1CCNC(=O)C1CC(=O)NCCC1=CCCCC1 (stereo not given) | – | inactive |
| CCOc1ccc(NC(=O)CN(C)C(=O)COc2cccc(CC)c2)cc1OCC | -24.3% | – |
| CCn1cc(CN2CCC(n3nccc3NC(=O)CCCc3ccccc3)CC2)c(C)n1 | 8.22% | – |
